Compound activity as filed in PubChem.
Most compounds without a hit are left out; they make up all but 1.8% or so of the library.
VLA-4 inh: inhibition in human VLA-4 binding assay, primary screen, VLA-4 allosteric modulator project, MLPCN library, flow cytometry, VLA-4 expressing cells; ligand binding flow cytometry; 330,000 compounds, 0.2% hits; inhibition, % (about 7 µM as worked out from the volumes in the protocol); in the data active = inhibition above about 50%
APOBEC3G inh: APOBEC3G DNA deaminase inhibitors, primary screen, biochemical, fluorescence, single-stranded DNA substrate, uHTS; inhibition, % at 20 µM; AID 493012, 2011; recombinant A3G, ssDNA deamination FAM/TAMRA fluorescence; 330,000 compounds, 0.28% hits;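 active = inhibition of at least 40% at 20 µM, with no more than 30% in the related APOBEC3A deaminase screen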;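 note: plate controls were DMSO wells with A3G for no effect and wells lacking A3G enzyme for full effect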
beta cell repl: inducers of MIN6 beta-cell proliferation, primary screen, ATP luminescence, uHTS; MIN6 cells proliferation, ATPlite luminescence, 48 h; cells starved in 0.2% serum; 100% = growth in 10% serum; proliferation, % at 10 µM; 330,000 compounds, 0.29% hits; AID 2380, 2010;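 active = compounds whose signal lies at least 3.5 SD above the mean of all wells on their plate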;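 note: 0% = DMSO-treated cells in low-serum medium and 100% = 10% serum control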
APOBEC3A inh: APOBEC3A ssDNA deaminase inhibitors, primary screen, selectivity assay for APOBEC3G inhibitor project, biochemical, FAM/TAMRA oligo cleavage fluorescence; DNA dC->dU-editing enzyme APOBEC-3A (Homo sapiens), P31941; recombinant A3A, FAM/TAMRA ssDNA deamination fluorescence; inhibition, % at 20 µM; 330,000 compounds, 0.41% hits;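 active = at least 40% inhibition at 20 µM here, with at most 30% in a related deaminase screen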;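 note: plate controls were A3A with DMSO for no effect and wells lacking A3A enzyme for full effect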
NRP1-CendR mod: modulators of CendR peptide binding to NRP-1, primary screen, biochemical, fluorescence polarization, uHTS | Neuropilin-1 (Homo sapiens), O14786 | FAM-RPARPAR peptide binding to NRP-1 | inhibition, % at 25 µM | 360,000 compounds, 0.85% hits | AID 602438, 2012;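 active = inhibition or corrected inhibition above about 18%, plus a signal ratio from 0.5 to 1.5, limit read from the data, passing the limit was not always enough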
Target sequence (O14786 whole entry, looked up): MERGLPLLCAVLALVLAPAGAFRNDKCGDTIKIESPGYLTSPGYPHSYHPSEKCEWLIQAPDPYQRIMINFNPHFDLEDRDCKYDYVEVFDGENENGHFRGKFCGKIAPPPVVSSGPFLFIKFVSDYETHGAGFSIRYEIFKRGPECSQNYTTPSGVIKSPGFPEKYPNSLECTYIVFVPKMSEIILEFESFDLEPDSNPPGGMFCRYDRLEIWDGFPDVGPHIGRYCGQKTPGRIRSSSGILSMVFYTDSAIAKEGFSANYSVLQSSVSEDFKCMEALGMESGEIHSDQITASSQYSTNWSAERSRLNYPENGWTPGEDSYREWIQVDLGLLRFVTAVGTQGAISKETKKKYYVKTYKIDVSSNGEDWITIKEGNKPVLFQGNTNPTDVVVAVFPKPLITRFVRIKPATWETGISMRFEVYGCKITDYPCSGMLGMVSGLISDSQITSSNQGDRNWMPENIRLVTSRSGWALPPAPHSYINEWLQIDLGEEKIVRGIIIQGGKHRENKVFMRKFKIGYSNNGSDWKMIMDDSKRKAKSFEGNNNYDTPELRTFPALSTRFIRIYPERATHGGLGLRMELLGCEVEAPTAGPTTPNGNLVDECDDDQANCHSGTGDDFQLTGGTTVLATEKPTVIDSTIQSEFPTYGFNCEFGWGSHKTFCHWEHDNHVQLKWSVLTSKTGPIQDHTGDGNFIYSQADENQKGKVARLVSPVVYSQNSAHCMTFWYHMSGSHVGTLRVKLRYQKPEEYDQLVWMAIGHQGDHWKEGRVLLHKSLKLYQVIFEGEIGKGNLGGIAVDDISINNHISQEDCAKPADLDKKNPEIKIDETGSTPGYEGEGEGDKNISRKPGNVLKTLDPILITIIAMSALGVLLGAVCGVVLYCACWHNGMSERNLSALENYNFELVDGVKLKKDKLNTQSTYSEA
The depositor's hits bear a star; ! = not active in a repeat.

Screening Cc1ccnc(N2C(=O)c3cccc4c([N+](=O)[O-])ccc(c34)C2=O)c1 returned VLA-4 inh -122, APOBEC3G inh -7, beta cell repl -4, APOBEC3A inh -3 and NRP1-CendR mod 36*.
Screening COc1ccc(-c2cnnn2-c2ccc(NC(=O)c3ccco3)cc2)cc1OC returned VLA-4 inh -1, APOBEC3G inh -6, beta cell repl 0, APOBEC3A inh -2 and NRP1-CendR mod -9.
Screening CSc1ccccc1NC(=O)CN(C)C(=O)COc1cccc2cccnc12 returned VLA-4 inh 11, APOBEC3G inh -7, beta cell repl -4, APOBEC3A inh -2 and NRP1-CendR mod 27*.
`Cc1ccc(NS(=O)(=O)c2ccc3c(c2)CC(=O)N3)c(C)c1` gave VLA-4 inh 2, APOBEC3G inh -6, beta cell repl -3, APOBEC3A inh -4 and NRP1-CendR mod -3.
For CN(C)CCOC(=O)C1(c2ccccc2)CCOCC1 the results were VLA-4 inh 13, APOBEC3G inh -3, beta cell repl -2, APOBEC3A inh -1 and NRP1-CendR mod 24*!.
COc1ccc(NS(=O)(=O)c2ccc(OCC(=O)N3CCOCC3)cc2)cc1Cl was read as VLA-4 inh 11, APOBEC3G inh -5, beta cell repl -2, APOBEC3A inh -5 and NRP1-CendR mod 4.
COc1ccccc1/C=c1\sc2nc(-c3ccco3)nn2c1=O was read as VLA-4 inh 9, APOBEC3G inh 77, beta cell repl -2, APOBEC3A inh 98 and NRP1-CendR mod -72.
O=C(CCC(=O)N(CC(=O)NC1CCCCC1)Cc1ccccc1)Nc1ccccn1 was read as VLA-4 inh -4, APOBEC3G inh 1, beta cell repl 2, APOBEC3A inh 5 and NRP1-CendR mod -1.
N#Cc1c(SCC(=O)Nc2nc3ccccc3s2)sc2c(O)cc(=O)[nH]c12 was read as VLA-4 inh -11, APOBEC3G inh 64, beta cell repl -3, APOBEC3A inh 78 and NRP1-CendR mod -96.
`COc1ccc(OC)c(NC(=O)CN(Cc2ccc(F)cc2)C2CCCCC2)c1` gave VLA-4 inh 15, APOBEC3G inh -12, beta cell repl -7, APOBEC3A inh -5 and NRP1-CendR mod -5.
Cc1ccc(NC(=O)Nc2cccs2)nc1 was read as VLA-4 inh -4, APOBEC3G inh -9, beta cell repl -4, APOBEC3A inh -3 and NRP1-CendR mod 25*.
COc1cc(OC)c(OC)cc1/C=N/NC(=O)CCc1c(C)n[nH]c1C was read as VLA-4 inh 1, APOBEC3G inh 0, beta cell repl 0, APOBEC3A inh 1 and NRP1-CendR mod 15.
Cc1cccc2sc(NC(=O)CN3C(=O)C4CC=CCC4C3=O)nc12 (centres undefined) was read as VLA-4 inh 5, APOBEC3G inh -7, beta cell repl -1, APOBEC3A inh 0 and NRP1-CendR mod 32*.
`Cc1cc2cc(CNC(=O)c3ccc(S(=O)(=O)N4CCCC4)cc3)ccc2n1C` gave VLA-4 inh -6, APOBEC3G inh -10, beta cell repl -1, APOBEC3A inh -4 and NRP1-CendR mod 26*.
For COCCNC(=O)/C(C#N)=C/c1cc(C)n(-c2ccc(C)cc2)c1C the results were VLA-4 inh 0, APOBEC3G inh -2, beta cell repl -4, APOBEC3A inh 1 and NRP1-CendR mod 27*.
`Cc1cccc(C(=O)OCC(=O)N2CCCC2=O)c1O` gave VLA-4 inh 0, APOBEC3G inh -5, beta cell repl 2, APOBEC3A inh -1 and NRP1-CendR mod 8.
`COc1cc(C(=O)NC(C)Cc2ccccn2)ccc1OC1CCN(C(C)=O)CC1` (centres undefined) gave APOBEC3G inh -4, beta cell repl -2, APOBEC3A inh -3 and NRP1-CendR mod 20*.
Screening CC(C)N1CCc2c(sc(NC(=O)CCS(=O)(=O)c3ccccc3)c2C(N)=O)C1 returned VLA-4 inh 18, APOBEC3G inh 1, beta cell repl 2, APOBEC3A inh 0 and NRP1-CendR mod 25*.
For O=C(Cn1c(=O)oc2cc(S(=O)(=O)N3CCCCCC3)ccc21)NC1CCCCCCC1 the results were VLA-4 inh -7, APOBEC3G inh 5, beta cell repl -2, APOBEC3A inh 4 and NRP1-CendR mod -4.
Screening CCC1(C)CC(c2nc(-c3ccc(OC)cc3)cs2)CCS1 (centres undefined) returned VLA-4 inh 9, APOBEC3G inh -5, beta cell repl -6, APOBEC3A inh 5 and NRP1-CendR mod 32*.
Screening CS(=O)(=O)N(CC(=O)Nc1ccc(Br)cc1F)C1CCCCC1 returned VLA-4 inh 19, APOBEC3G inh -5, beta cell repl -2, APOBEC3A inh 0 and NRP1-CendR mod -4.
Screening Cc1ccc(S(=O)(=O)NCC(=O)N(c2ccccc2)C(C(=O)NCc2ccccc2)c2ccco2)cc1 (centres undefined) returned VLA-4 inh 13, APOBEC3G inh -6, beta cell repl -2, APOBEC3A inh 0 and NRP1-CendR mod 29*.
`COc1ccc(S(=O)(=O)N2CCN(Cc3cccc([N+](=O)[O-])c3)CC2)cc1` gave VLA-4 inh -3, APOBEC3G inh -4, beta cell repl 1, APOBEC3A inh -4 and NRP1-CendR mod 20*.
For COc1cc(C(=O)COC(=O)c2ccc([N+](=O)[O-])o2)cc(OC)c1OC the results were VLA-4 inh 3, APOBEC3G inh -2, beta cell repl -3, APOBEC3A inh -2 and NRP1-CendR mod 21*.
COc1ccc(CCNC(=O)c2c(O)c3cccc4c3n(c2=O)CC4)cc1OC was read as VLA-4 inh 7, APOBEC3G inh -2, beta cell repl 8, APOBEC3A inh -17 and NRP1-CendR mod 44*.
`COCc1c(C(=O)N2CCN(Cc3ccc4c(c3)OCO4)CC2)oc2ccccc12` gave VLA-4 inh -23, APOBEC3G inh -5, beta cell repl -2, APOBEC3A inh -6 and NRP1-CendR mod 26*.
Cn1ncc(Br)c1C(=O)N/N=C/c1cccc(OC2CSC2)c1 was read as VLA-4 inh 11, APOBEC3G inh -2, beta cell repl 5, APOBEC3A inh 0 and NRP1-CendR mod 3.
`Cc1cnc(CNc2nc3cc(-c4ccccc4C)sc3c(=O)n2C)cn1` gave NRP1-CendR mod 28*.
`COC1=C(c2ccccc2)C(=O)c2ccccc2C1=O` gave VLA-4 inh -11, APOBEC3G inh -4, beta cell repl -4, APOBEC3A inh -2 and NRP1-CendR mod 32*.
Screening CC(=O)c1c(C)[nH]c(C(=O)COC(=O)c2c(C)noc2C)c1C returned VLA-4 inh 9, APOBEC3G inh -5, beta cell repl 0, APOBEC3A inh 1 and NRP1-CendR mod -1.
Screening COc1ccc([C@@H]2CC=C(C(=O)O)[C@H](c3ccc(Br)cc3)N2S(=O)(=O)c2ccc(C)cc2)cc1OC returned VLA-4 inh -15, APOBEC3G inh 0, beta cell repl -2, APOBEC3A inh -1 and NRP1-CendR mod -1.
